Potency data for 15 molecules are collected here from PubChem BioAssay (NCATS).

Records with an inconclusive call do not appear. Activity calls are given as the source filed them. Calls follow the shape of the dose curve; as a rule, active = well fitted cell-killing curve with a large enough effect; inconclusive = small, poorly fitted or top-dose-only effect, or effect the other way; inactive = no such curve, though single readings can be large or run the other way.
Potency is read from the fitted curve at half-maximal effect.

The nature of this experiment: qHTS of pediatric cancer cell lines to identify multiple opportunities for drug repurposing: Confirmatory screen for Saos-2 cells (AID 1347127). Also: nearly all actives have a fitted effect of over 60% in size. To be noted: Saos-2 osteosarcoma cell viability; series mostly up to 45.9 µM. In outline: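 Cells (500-1,000/well) in growth media were settled 5 h at 37 degrees C, then given compounds for 48 h. Viability was read as CellTiter-Glo luminescence. Primary runs used MIPE at 11 points (0.78 nM-46 µM) and NPC at 8 points (0.59 nM-46 µM); follow-ups used 11 points.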
A general note: In qHTS, concentration-response curves come from the screen itself.
For `NC(=O)c1cccc2cn(-c3ccc([C@@H]4CCCNC4)cc3)nc12`, the Potency entry is “inactive”.
On to `COc1cc(=C2C=c3ccccc3=N2)[nH]c1=Cc1[nH]c(C)cc1C`, for which the Potency is 8.27 µM (active).
Consider `OCCCNc1cc(-c2ccnc(Nc3cccc(Cl)c3)n2)ccn1`, for which the Potency is 0.261 µM (active).
With `O=C(Nc1ncc(-c2cc(C(F)F)nn2-c2c(Cl)cccc2Cl)s1)C1CC1` the figure was 0.465 µM (active); with `CC[C@@H]1C(=O)N(C)c2cnc(Nc3ccc(C(=O)NC4CCC(N5CCN(CC6CC6)CC5)CC4)cc3OC)nc2N1C(C)C` (stereo not given in full), “inactive”; with `COc1cc2c(Oc3ccc(NC(=O)C4(C(=O)Nc5ccc(F)cc5)CC4)cc3F)ccnc2cc1OCCCN1CCOCC1`, 4.14 µM (active).
With `Cc1cc(Nc2cc(N3CCN(C)CC3)nc(Sc3ccc(NC(=O)C4CC4)cc3)n2)n[nH]1` the figure was 16.5 µM (active); with `NCC(=O)Nc1ccc(-n2nc(C(F)(F)F)cc2-c2ccc3c(ccc4ccccc43)c2)cc1`, 3.29 µM (active); with `CCC(=C(c1ccccc1)c1ccc(OCCN(C)C)cc1)c1ccccc1`, 18.5 µM (active).
With `Cc1cnc(-c2cnc(NCCNc3ccc(C#N)cn3)nc2-c2ccc(Cl)cc2Cl)[nH]1` the entry was “inactive”; with `CN(C)CCCN=c1c2ccccc2n(C)c2[nH]c(=O)n(C)c(=O)c12`, “inactive”; with `Cc1nc(Nc2n[nH]c3c2CN(C(=O)N[C@H](CN(C)C)c2ccccc2)C3(C)C)c2sccc2n1`, “inactive”.
Turning to `CC(C)(O)c1cc2nc(-c3cnc(N)nc3)nc(N3CCOCC3)c2s1`, the Potency is 1.65 µM (active).
As for `CC1=C(CO)C(=O)O[C@@H]([C@@H](C)[C@H]2CC[C@H]3[C@@H]4C[C@H]5O[C@]56[C@@H](O)C=CC(=O)[C@]6(C)[C@@H]4CC[C@]23C)C1`, the Potency result is “inactive”.
With `C=CC(=O)Nc1cccc(Oc2nc(Nc3ccc(N4CCN(C)CC4)cc3)ncc2Cl)c1` the figure was 2.93 µM (active).
